# Experimental data as given in PubChem BioAssay.
# The source made the active and inactive calls. Unless noted, no stated cut-off is given here; in the data, active means inhibition above about 80%; inactive means the rest.
# Assays:
# [1] = LFS_MB_P medulloblastoma growth inhibition, cell-based, chromothripsis tumors, cisplatin or BGB combos (AID 1671449); settings: LFS_MB_P medulloblastoma cells;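 further: cells exposed for 96 hours; 0% = vehicle DMSO and 100% = killing by high DMSO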
# [2] = HDN33 neuroblastoma growth inhibition, cell-based, chromothripsis tumors, cisplatin or BGB combos (AID 1671450); settings: HDN33 neuroblastoma cells, stronger effect = higher value;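 further: cells exposed to compound for four days; 0% = vehicle DMSO and 100% = cell killing by high DMSO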
# [3] = ICB984 medulloblastoma cell growth inhibition, synergistic combos for chromothripsis tumors, cisplatin or BGB combos (AID 1671451; call rule not given here;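 further: cells exposed for 96 hours before readout; 0% = vehicle DMSO and 100% = killing by high DMSO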); settings: ICB984 medulloblastoma cells, drug combinations, stronger effect = higher value
# [4] = LFS_MB_1R medulloblastoma cell growth inhibition, synergistic combos for chromothripsis tumors, cisplatin or BGB combos (AID 1671452); settings: LFS_MB_1R medulloblastoma cells, stronger effect = higher value;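 further: cells exposed for 96 hours before readout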
# [5] = HTB85 osteosarcoma cell growth inhibition, synergistic combos for chromothripsis tumors, BGB or cisplatin IC20 combos (AID 1671453); settings: HTB85 osteosarcoma cells, drug combinations, stronger effect = higher value;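 further: cells exposed for 96 hours before readout; 0% = vehicle DMSO and 100% = high DMSO killing control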
# [6] = CRL2098 osteosarcoma cell growth inhibition, synergistic combos for chromothripsis tumors, BGB or cisplatin IC20 combos (AID 1671454); settings: CRL2098 osteosarcoma cells, drug combinations, stronger effect = higher value;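 further: cells exposed for 96 h before readout; 0% = vehicle DMSO and 100% = killing by high DMSO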
# [7] = HD-MB03 medulloblastoma cell growth inhibition, synergistic combos for chromothripsis tumors, BGB or cisplatin IC20 combos (AID 1671455; in the data active means inhibition above about 83%;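 further: 0% = vehicle DMSO and 100% = high DMSO as cytotoxic control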); settings: HD-MB03 medulloblastoma cells, stronger effect = higher value
# [8] = UWB1.289 ovarian carcinoma cell growth inhibition, synergistic combos for chromothripsis tumors, BGB or cisplatin combos (AID 1671456); settings: UWB1.289 ovarian carcinoma cells, stronger effect = higher value;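 further: cells exposed to compound for four days; 0% = vehicle DMSO and 100% = killing by high DMSO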
# [9] = LFS_MB_2R medulloblastoma cell growth inhibition, synergistic combos for chromothripsis tumors, cisplatin combos (AID 1671457); settings: LFS_MB_2R medulloblastoma cells, stronger effect = higher value;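 further: cells exposed to compound for four days before readout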
# [10] = MDA-MB-436 breast carcinoma cell growth inhibition, synergistic combos for chromothripsis tumors, BGB or cisplatin combos (AID 1671458; call rule not given here;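 further: cells exposed for 96 hours; 0% = vehicle DMSO and 100% = killing by high DMSO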); settings: MDA-MB-436 breast carcinoma growth inhibition, drug combinations, stronger effect = higher value
# [11] = UWB1.289_BRCA1 ovarian cancer growth, cell-based, BGB or cisplatin combinations (AID 1671459); settings: UWB1.289 BRCA1 ovarian carcinoma, drug combinations, stronger effect = higher value
# [12] = human astrocyte viability loss, single and combined drugs, cytotoxicity control for chromothriptic childhood tumor combination screen, cell-based, BGB or cisplatin IC20 combos (AID 1671460); settings: Human astrocytes, drug combinations, stronger effect = higher value;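 further: cells exposed to compounds for 96 hours before viability readout; 0% = vehicle and 100% = killing control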
# [13] = growth inhibition of BT084 medulloblastoma cells, cell-based, ICGC_MB145, cisplatin and BGB IC40 combos (AID 1671461); settings: drug combinations, stronger effect = higher value;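 further: cells exposed to drugs for 96 hours; 0% = vehicle DMSO and 100% = high DMSO full killing control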
# [14] = growth inhibition of RCMB18 medulloblastoma cells, cell-based, cisplatin and BGB IC40 combos (AID 1671462); settings: stronger effect = higher value;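 further: cells exposed to compound for four days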
# [15] = growth inhibition of CRL1545 osteosarcoma cells, cell-based, cisplatin and BGB IC20 combos (AID 1671464); settings: stronger effect = higher value;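 further: cells exposed to compound for 96 hours before readout; 0% = vehicle DMSO and 100% = high DMSO killing control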
# [16] = at 0.5 µM, stronger effect = higher value
# [17] = measured here: combination with BGB IC20, at 0.005 µM
# [18] = measured here: combination with BGB IC40, at 0.005 µM
# [19] = measured here: combination with BGB IC40, at 0.05 µM
# [20] = measured here: combination with cisplatin, at 0.5 µM, stronger effect = higher value
# [21] = measured here: combination with cisplatin, at 5 µM, stronger effect = higher value
# [22] = measured here: with BGB IC20 combination, at 0.5 µM
# [23] = measured here: with cisplatin IC20 combination, at 0.5 µM
# [24] = measured here: 5 uM single agent, at 5 µM
# [25] = measured here: combination with cisplatin, at 0.5 µM
# [26] = measured here: combination with cisplatin, at 5 µM
# [27] = measured here: with BGB IC20, at 0.5 µM
# [28] = measured here: with BGB IC20, at 5 µM
# [29] = measured here: with cisplatin IC20, at 0.5 µM
# [30] = measured here: with cisplatin IC20, at 5 µM
# [31] = measured here: combination with BGB at IC20, at 0.5 µM
# [32] = measured here: combination with cisplatin at IC20, at 0.5 µM
# [33] = measured here: combo with BGB at IC20, at 0.5 µM
# [34] = measured here: combo with cisplatin at IC20, at 0.5 µM
# [35] = measured here: inhibition with BGB combination, at 0.05 µM
# [36] = measured here: inhibition with cisplatin combination, at 0.05 µM
# [37] = measured here: BGB combination, at 0.5 µM
# [38] = measured here: BGB combination, at 5 µM
# [39] = measured here: cisplatin combination, at 0.5 µM
# [40] = measured here: cisplatin combination, at 5 µM
# [41] = BGB combination, concentration series, at 5 µM
# [42] = cisplatin combination, concentration series, at 5 µM
# [43] = measured here: combo with BGB IC20, at 0.5 µM
# [44] = measured here: combo with cisplatin IC20, at 0.5 µM
# [45] = cisplatin combination, at 0.5 µM
# [46] = measured here: BGB IC40 combination 0.05 uM, at 0.05 µM
# [47] = measured here: BGB IC40 combination, at 0.05 µM
compound,measurement,setting,value
O=C1N=c2ccccc2=C1c1c(O)[nH]c2ccccc12,inhibition,[1]; [16],-10.5% (inactive)
same,inhibition,[1]; [17],-1.18%
same,inhibition,[1]; [18],-11.2%
same,inhibition,[1]; [19],-2.67%
same,inhibition,[1]; [20],-21%
same,inhibition,[1]; [21],114%
same,inhibition,"[2]; BGB combo, at 5 µM",61%
same,inhibition,[2]; at 0.5 µM,5.47% (inactive)
same,inhibition,"[2]; cisplatin combo, at 5 µM",51.4%
same,inhibition,[2]; [22],16.4%
same,inhibition,[2]; [23],-3.78%
same,inhibition,"[2]; single agent, at 5 µM",45.3%
same,inhibition,"[3]; BGB IC20 combo, at 0.005 µM",11.6%
same,inhibition,"[3]; BGB IC40 combo, at 0.005 µM",12.6%
same,inhibition,"[3]; BGB IC40 combo, at 0.05 µM",98.1%
same,inhibition,[3]; at 0.5 µM,-13.3% (inactive)
same,inhibition,"[3]; cisplatin combo, at 0.05 µM",98%
same,inhibition,"[3]; cisplatin combo, at 0.5 µM",-8.2%
same,inhibition,"[3]; cisplatin combo, at 5 µM",-23.1%
same,inhibition,[3]; [24],-12.3%
same,inhibition,[4]; at 0.5 µM,38.6% (inactive)
same,inhibition,[4]; [19],-8.14%
same,inhibition,[4]; [25],68.7%
same,inhibition,[4]; [26],104%
same,inhibition,[5]; at 0.5 µM,-27.2% (inactive)
same,inhibition,[5]; [27],-36.8%
same,inhibition,[5]; [28],49.4%
same,inhibition,[5]; [29],-31.8%
same,inhibition,[5]; [30],19.9%
same,inhibition,"[5]; single agent, at 5 µM",73.7%
same,inhibition,[6]; at 0.5 µM,-38.8% (inactive)
same,inhibition,[6]; [31],-85.6%
same,inhibition,[6]; [32],-13.6%
same,inhibition,[7]; at 0.5 µM,-7.99% (inactive)
same,inhibition,[7]; [33],-0.15%
same,inhibition,[7]; [34],-18.7%
same,inhibition,[8]; at 0.5 µM,-2.76% (inactive)
same,inhibition,[8]; [35],-4.21%
same,inhibition,[8]; [36],-14.6%
same,inhibition,[9]; at 0.5 µM,-4.68% (inactive)
same,inhibition,[9]; [25],-7.54%
same,inhibition,[9]; [26],96.6%
same,inhibition,[10]; at 0.5 µM,0.62% (inactive)
same,inhibition,[10]; [37],-2.01%
same,inhibition,[10]; [38],38.1%
same,inhibition,[10]; [39],2.13%
same,inhibition,[10]; [40],46%
same,inhibition,[11]; [41],47.2%
same,inhibition,[11]; at 0.5 µM,-5.34% (inactive)
same,inhibition,[11]; [42],63.2%
same,inhibition,[12]; at 0.5 µM,-0.99% (inactive)
same,inhibition,[12]; [43],17.5%
same,inhibition,[12]; [44],-29.2%
same,inhibition,[13]; at 0.5 µM,-8.62% (inactive)
same,inhibition,[13]; [45],-4.64%
same,inhibition,"[13]; cisplatin combination, at 5 µM",99.5%
same,inhibition,[13]; [46],21.5%
same,inhibition,"[13]; single agent, at 5 µM",59.7%
same,inhibition,[14]; at 0.5 µM,50.6% (inactive)
same,inhibition,"[14]; cisplatin combo, at 5 µM",103%
same,inhibition,[14]; [47],-10.1%
same,inhibition,[14]; [25],81.1%
same,inhibition,"[14]; single agent, at 5 µM",98.9%
same,inhibition,[15]; at 0.5 µM,7.46% (inactive)
same,inhibition,[15]; [22],-4.11%
same,inhibition,[15]; [23],11.3%
same,inhibition,"[15]; single agent, at 0.05 µM",-37%
same,inhibition,"[15]; single agent, at 5 µM",95.5%
C#CCC(CCCCCC)C(=O)O (stereo unspecified),inhibition,[1]; [16],5.69% (inactive)
same,inhibition,[1]; [17],3.1%
same,inhibition,[1]; [18],30.2%
same,inhibition,[1]; [19],36.1%
same,inhibition,[1]; [20],3.27%
same,inhibition,[1]; [21],-9.45%
same,inhibition,"[2]; BGB combo, at 5 µM",13.8%
same,inhibition,[2]; at 0.5 µM,8.32% (inactive)
same,inhibition,"[2]; cisplatin combo, at 5 µM",-0.039%
same,inhibition,[2]; [22],10.2%
same,inhibition,[2]; [23],-1.96%
same,inhibition,"[2]; single agent, at 5 µM",-0.563%
same,inhibition,"[3]; BGB IC20 combo, at 0.005 µM",-2.69%
same,inhibition,"[3]; BGB IC40 combo, at 0.005 µM",-16%
same,inhibition,"[3]; BGB IC40 combo, at 0.05 µM",-11.6%
same,inhibition,[3]; at 0.5 µM,-6.37% (inactive)
same,inhibition,"[3]; cisplatin combo, at 0.05 µM",-16%
same,inhibition,"[3]; cisplatin combo, at 0.5 µM",-14.1%
same,inhibition,"[3]; cisplatin combo, at 5 µM",-27.6%
same,inhibition,[3]; [24],-4.43%
same,inhibition,[4]; at 0.5 µM,3.82% (inactive)
same,inhibition,[4]; [19],-10%
same,inhibition,[4]; [25],-6.41%
same,inhibition,[4]; [26],2.32%
same,inhibition,[5]; at 0.5 µM,6.28% (inactive)
same,inhibition,[5]; [27],4.58%
same,inhibition,[5]; [28],-11%
same,inhibition,[5]; [29],-9.52%
same,inhibition,[5]; [30],-7.57%
same,inhibition,"[5]; single agent, at 5 µM",22.7%
same,inhibition,[6]; at 0.5 µM,2.92% (inactive)
same,inhibition,[6]; [31],26.1%
same,inhibition,[6]; [32],6.9%
same,inhibition,[7]; at 0.5 µM,3.15% (inactive)
same,inhibition,[7]; [33],0.099%
same,inhibition,[7]; [34],2.13%
same,inhibition,[8]; at 0.5 µM,4.47% (inactive)
same,inhibition,[8]; [35],5.84%
same,inhibition,[8]; [36],2.18%
same,inhibition,[9]; at 0.5 µM,-4.49% (inactive)
same,inhibition,[9]; [25],5.98%
same,inhibition,[9]; [26],6.31%
same,inhibition,[10]; at 0.5 µM,-1.28% (inactive)
same,inhibition,[10]; [37],-4.71%
same,inhibition,[10]; [38],-7.63%
same,inhibition,[10]; [39],-0.109%
same,inhibition,[10]; [40],-1.88%
same,inhibition,[11]; [41],-4.85%
same,inhibition,[11]; at 0.5 µM,3.74% (inactive)
same,inhibition,[11]; [42],16.5%
same,inhibition,[12]; at 0.5 µM,6.72% (inactive)
same,inhibition,[12]; [43],20.5%
same,inhibition,[12]; [44],9.45%
same,inhibition,[13]; at 0.5 µM,8.59% (inactive)
same,inhibition,[13]; [45],9.78%
same,inhibition,"[13]; cisplatin combination, at 5 µM",1.82%
same,inhibition,[13]; [46],2.2%
same,inhibition,"[13]; single agent, at 5 µM",14.4%
same,inhibition,[14]; at 0.5 µM,-5.37% (inactive)
same,inhibition,"[14]; cisplatin combo, at 5 µM",23.5%
same,inhibition,[14]; [47],5.44%
same,inhibition,[14]; [25],22%
same,inhibition,"[14]; single agent, at 5 µM",-15.4%
same,inhibition,[15]; at 0.5 µM,-23% (inactive)
same,inhibition,[15]; [22],-43.7%
same,inhibition,[15]; [23],-12.7%
same,inhibition,"[15]; single agent, at 0.05 µM",0.433%
same,inhibition,"[15]; single agent, at 5 µM",16.3%
